Only some compounds are listed: those with a hit (about 9.9% of all), similar ones and a draw of the others.
KB-3-1 cytotox: kills parental KB-3-1 adenocarcinoma cells | AID 1347075 | Potency, µM (series often up to 46.1 µM), actives largely listed as cytotoxic | hit rate 1.4% among 400,000 | KB-3-1 viability, CellTiter-Glo ATP luminescence, 72 h; further: potency means the concentration at half of the fitted maximal effect; on the % scale 0 is the no-effect control and ±100 the full control effect; nearly all actives have a fitted effect of over 60% in size
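KB-3-1 cells, DMEM (no phenol red) + 10% FBS; compound by pin transfer, 72 h, 37 °C. Readout: CellTiter-Glo luminescence after 10 min. Data normalized, curve-fitted.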
IL-1B inflam inh: blocks inflammasome-driven IL-1 beta release; THP-1 LPS/ATP IL-1B secretion, AlphaLISA, 16 h; stronger effect = lower value; activity change, % at 57.5 µM; hit rate 4.7% among 360,000; in the data active means activity change below about -50%; inconclusive means mostly about -30% to -49%; further: on the % scale 0 is the no-effect control and ±100 the full control effect
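Secreted IL-1B measured by AlphaLISA bead assay after 16 h compound exposure of THP-1 cells; compounds (final up to 57.5 uM) added 1 h before LPS (250 ng/mL) and ATP (1.25 mM) stimulation; lower signal means less secretion.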
MCF10A rerep: DNA re-replication induction in MCF 10a cells; MCF 10A DNA re-replication, Hoechst nuclear intensity, 48 h; Potency, µM (doses to about 46.1 µM), for the others: top-dose activity, positive = re-replication, hits mostly activators; hit rate 2.9% among 350,000; AID 624296; further: potency means the concentration at half of the fitted maximal effect; % of control where 0% means no effect; nearly all actives have a fitted effect of over 50% in size
SW480 rerep: DNA re-replication induction in SW480 cells. SW480 DNA re-replication, Hoechst DNA content imaging, 48 h. Potency, µM (highest dose often 46.1 µM), inactives show at the top dose re-replication activation, actives largely listed as activators. hit rate 1.8% among 340,000; further: potency means the concentration at half of the fitted maximal effect; % of control where 0% means no effect; nearly all actives have a fitted effect of over 55% in size
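Compounds, transferred as 23 nL by pin tool, were incubated with cells for 48 hr; DNA content per nucleus was then quantified by Hoechst staining and fluorescence plate imaging.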
KB-V1 MDR tox: KB-V1 MDR subline cytotoxicity. KB-V1 MDR cells viability, CellTiter-Glo, 72 h. Potency, µM (titrated, usually from 46.1 µM), hits mostly cytotoxic. hit rate 3.4% among 400,000; further: potency means the concentration at half of the fitted maximal effect; on the % scale 0 is the no-effect control and ±100 the full control effect; nearly all actives have a fitted effect of over 60% in size
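Compound-treated KB-V1 multidrug-resistant cells, 72 h, 37 degrees C; viability by CellTiter-Glo. Fitted qHTS curves give the values.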
Starred values were filed as active, the others as inactive; i = inactive; ? = inconclusive; nt = not tested or not shown. Unless noted, the call rests on the fitted dose curve; in most records, active means well fitted curve in the direction sought with a large enough effect; inconclusive means small, poorly fitted or top-dose-only effect, or another doubt; inactive means no such curve, though single readings can be large; an effect the other way counts as inactive or inconclusive.

SMILES | KB-3-1 cytotox | IL-1B inflam inh | MCF10A rerep | SW480 rerep | KB-V1 MDR tox
CCCCC(=O)OCC(=O)N1N=C(c2c[nH]c3ccccc23)C(O)C1c1ccc(OC)cc1 (stereo unspecified) | i | 24 | 8% | ? | i
CN(C)/C=N/c1nc2nccc(-c3cccc(Cl)c3)n2n1 | i | -52* | -39% | -56% | i
Cc1cccc(NC(=O)CN2C(=O)c3ccccc3Sc3ncccc32)c1C | i | nt | nt | nt | i
O=C(Nc1cccc(OC(F)(F)F)c1)C1Cc2c(-c3cccc(F)c3)ccnc2O1 (stereo unspecified) | ? | -89* | nt | nt | ?
Cc1c(CN(C)C)c2c(n1Cc1ccccc1)C(=O)c1ccc(Br)cc1-2 | ? | -68* | ? | ? | 23µM*
Cc1ccc(NC(=O)C2CCCN(S(=O)(=O)c3c(C)n[nH]c3C)C2)cc1C (stereo unspecified) | i | nt | nt | nt | ?
O=[N+]([O-])c1cc(C(F)(F)F)ccc1Sc1nccn1Cc1ccccc1 | i | ? | ? | 3% | i
Cc1ccc(S(=O)(=O)/C(=C/Cl)NC(=O)c2ccccc2)cc1 | 13µM* | -73* | 4.1µM* | 13µM* | i
CCOC(=O)c1c(C)nc2sc(C(=O)Nc3ccc(OC)cc3)c(N)c2c1-c1ccc(OC)cc1 | 5.8µM* | -15 | 3.5µM* | ? | 4.1µM*
C=C1C[C@H](O[C@@H]2O[C@H](CO)[C@@H](O)[C@H](O)[C@H]2O)[C@@H]2[C@H](OC(=O)[C@H]2C)[C@H]2[C@H](C)[C@H](O)C[C@@H]12 | i | 24 | -2% | -95% | i
Cc1ccsc1/C=N/Nc1ncnc2nc[nH]c12 | i | 81 | 0% | -10% | i
Cc1cc(C)n(-c2ccccc2C#N)n1 | i | -6 | 0% | -94% | i
N#CC1CCN(C(=O)c2ccc3c(Cl)c4c(nc3c2)CCCC4)CC1 | i | -66* | -2% | -11% | ?
CCCC(/C=C/c1ccc(OC(C)=O)cc1)=C1/c2ccccc2C(=O)N1c1ccccc1 | i | -63* | ? | ? | i
CSc1nc(-c2ccc(C)cc2)nc(C(Cl)Cl)n1 | 7.3µM* | 20 | ? | 18% | 18µM*
CN(CC(=O)Nc1ccncc1)S(=O)(=O)c1ccc(Br)cc1 | i | -7 | 25% | ? | 21µM*
COc1cc(C2NC(=O)NC(C)=C2[N+](=O)[O-])cc(OC)c1OC (stereo unspecified) | i | -9 | -2% | -1% | i
C/C(=C\c1ccccc1)C(=O)c1c(C)cc(C)[nH]c1=O | i | -16 | -3% | 0% | i
CCC(C)C(NC(=O)C(Cc1ccc(O)cc1)NC(=O)OCc1ccccc1)C(=O)OC (stereo unspecified) | i | 24 | nt | nt | i
c1csc(-c2cc(N3CCCCC3)c3ccccc3n2)c1 | i | -8 | 21µM* | 17% | i
O=C(c1ccc(N2CCN(S(=O)(=O)c3ccccc3)CC2)c([N+](=O)[O-])c1)N1CCOCC1 | i | 4 | 1% | 2% | 3.7µM*
O=C(N/N=C1\CCc2ccccc21)c1ccccc1Cl | i | -14 | -1% | 1% | i
CSc1ccc(NC(=O)Nc2cccn(Cc3ccccc3F)c2=O)cc1 | ? | -68* | 18% | ? | i
O=C(O)c1cccc(NC2=C(Cl)C(=O)c3ccccc3C2=O)c1 | ? | -65* | ? | ? | ?
CC(=O)c1cn(CCOc2cc(C)ccc2C)c2ccccc12 | ? | 52 | -4% | 4% | 2.1µM*
SMILES | KB-3-1 cytotox | IL-1B inflam inh | MCF10A rerep | SW480 rerep | KB-V1 MDR tox
C=CCC1Cc2c(Br)cccc2C(CC=C)N1 (stereo unspecified) | i | 0 | 0.92µM* | -24% | i
N#CC1=C(N)Oc2cc(N)ccc2C1c1ccc(F)cc1F (stereo unspecified) | ? | -23 | 21µM* | 23µM* | ?
Cc1cc(C(=O)Nc2ccc3ccccc3c2)c(C)o1 | i | -23 | -1% | 4% | i
CC(C)CCN1C(=O)c2ccc(-c3nc4ccccc4c(=O)o3)cc2C1=O | i | -1 | -2% | 2% | i
CCN(c1ccccc1)S(=O)(=O)c1ccc(Cl)c(NC(=O)CSc2n[nH]c(N)n2)c1 | i | 0 | -8% | -49% | i
CC(=O)NNc1cc(C)nc(N)n1 | i | 9 | 0% | -3% | i
Cc1oc2ccc(NS(=O)(=O)c3ccc(F)cc3)cc2c1C(=O)O | i | -12 | -8% | -13% | i

Assay outcomes (PubChem BioAssay)
